Compound activity (PubChem BioAssay)
Pf Dd2 growth = Plasmodium falciparum Dd2 growth inhibition; Potency, µM (top dose mostly 28.9 µM), without a hit: top-dose activity, negative = inhibition, usual class: inhibitors; 120,000 tested, 4.3% active; P. falciparum Dd2 growth, SYBR Green, 72 h; AID 1347417; active means well fitted inhibition curve with a large enough effect;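 further: plate controls were DMSO vehicle for no effect and reference drug for full effect; nearly all actives have a fitted effect of over 65% in size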
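Readout: SYBR Green fluorescence, 485 nm excitation, 535 nm emission, after ~16 h lysis at 37C. Before that, Dd2-infected red cells (2.5% hematocrit) grew 72 h with compound, 29 uM top final concentration.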
An asterisk follows results filed as active; [ ] = another dose, or the depositor's remark. The full list was thinned out, with hits kept by preference. Potency means the concentration at half of the fitted maximal effect.

What do the screens show for `COc1ccc(-c2ccc3nnc(CNC(=O)c4ccccc4Cl)n3n2)cc1`?
Pf Dd2 growth: inactive

How did COc1ccccc1N1CCN(C(CNC(=O)C(=O)NCCN(C)C)c2cccnc2)CC1 (stereo not drawn) do in these assays?
Pf Dd2 growth: -5.7%

What do the screens show for `COCCNC(=O)[C@H]1C[C@H](Oc2ccccc2)CN1S(=O)(=O)c1c(C)noc1C`?
Pf Dd2 growth: -8.6%

Results for CC(=O)N[C@H]1C[C@@H](Cc2cc(CN(C)C)on2)C1(C)C ?
Pf Dd2 growth: -17.1%[44.1 µM]

Results for O=C1NCN(Cc2ccc(Cl)cc2)C12CCN(Cc1ccsc1)CC2 ?
Pf Dd2 growth: 8.91µM*

What do the screens show for `Cc1ccccc1-c1nc(Cn2ccnc2C(C)C)c(C)o1`?
Pf Dd2 growth: 11.2µM*

How did c1cn(CC2COCCO2)c(-c2cc3n(n2)CCCNC3)n1 (stereo not drawn) do in these assays?
Pf Dd2 growth: 2.9%

What do the screens show for `CNCCN1C(=O)CC[C@H]2CN(C(=O)c3ccc(C(C)C)[nH]c3=O)CC[C@H]21`?
Pf Dd2 growth: -2.7%

How did CCCCc1cc(C[C@@H]2C[C@H](NC(=O)N3CCOCC3)C2(C)C)no1 do in these assays?
Pf Dd2 growth: -26.8%[44.1 µM]

How did CCNC(=O)O[C@@H]1CO[C@H]2[C@@H]1OC[C@@H]2n1cc(C(=O)OC)nn1 do in these assays?
Pf Dd2 growth: 21.1%[44.1 µM]

How did COc1ccc(N(CC(=O)NCCc2ccccc2)S(=O)(=O)c2c(C)nn(C)c2C)cc1 do in these assays?
Pf Dd2 growth: -13.3%

Results for Cc1noc([C@@H]2CN(Cc3ccncc3F)C[C@H]2CO)n1 ?
Pf Dd2 growth: 27.9%

Results for CC(C)c1ccc(NC(=O)c2ccc(F)c(S(=O)(=O)N3CCCCCC3)c2)cc1 ?
Pf Dd2 growth: 21.2%

What do the screens show for `Cc1noc(C)c1-c1cc2cc(CO)oc2c(NCC2CCOCC2)n1`?
Pf Dd2 growth: inactive

How did CN(C)C(=O)CO[C@H]1CCOC[C@H]1NC(=O)c1ccc2n[nH]nc2c1 do in these assays?
Pf Dd2 growth: 3.2%

What do the screens show for `CCc1ccc(C2=C(C)C(N3CCC(C(=O)Nc4cccc(OC)c4)CC3)=NS2(=O)=O)cc1`?
Pf Dd2 growth: inactive

What do the screens show for `CCOc1ccc(C(=O)c2cn(CC(=O)Nc3cc(OC)ccc3OC)c3cc(OC)c(OC)cc3c2=O)cc1`?
Pf Dd2 growth: inactive

What do the screens show for `COc1ccc(OC)c(NC(=O)c2ccc3c(SCC(=O)O)c4c(nc3c2)CCCC4)c1`?
Pf Dd2 growth: 10µM*

Results for CCN1CCSc2ccc(C(=O)NCc3ccc(OC)cc3)cc21 ?
Pf Dd2 growth: -21.2%

Results for CC(C)C[C@@H](NC(=O)[C@@H]1C[C@@H](NS(=O)(=O)c2cn(C)cn2)CCN1C(=O)COCC(=O)O)C(N)=O ?
Pf Dd2 growth: 16.0%

Results for COc1ccc(NC(=O)C2=NO[C@@H]3CN(c4ccccc4)C[C@H]23)cn1 ?
Pf Dd2 growth: 28.6%[44.1 µM]

What do the screens show for `Cc1noc(-c2cccc(OC3CN(S(=O)(=O)c4c(C)nn(C)c4C)C3)c2)n1`?
Pf Dd2 growth: 45.0%[5.79 µM]

What do the screens show for `Cc1oc(-c2cccc(Cl)c2)nc1CN1CCC(C(=O)NCCCN2CCN(c3ccc(F)cc3)CC2)CC1`?
Pf Dd2 growth: 5.62µM*

How did COC(=O)c1cn([C@H]2CO[C@H]3[C@@H]2OC[C@@H]3NCCCc2ccccc2)nn1 do in these assays?
Pf Dd2 growth: 3.7%[44.1 µM]

Results for CN(Cc1ccc(N2CCCCC2)cc1)C(=O)CCC[C@H]1NC[C@@H]2C[C@H]1CN(Cc1ccccc1)C2 ?
Pf Dd2 growth: 4.47µM*

How did COc1ccc(-c2nc(-c3ccccc3)nc3c2CN(C(=O)C2CC2)CC3)cc1 do in these assays?
Pf Dd2 growth: 11.2µM*

How did COc1ccc(CNC(=O)c2cc(-c3ccc(Br)s3)nc3ccccc23)cc1 do in these assays?
Pf Dd2 growth: 232.4%[5.79 µM]

How did COCCC(=O)N1CCN(C(=O)N2CC3CC(C2)[C@H]2CCCC(=O)N2C3)CC1 (stereo partly drawn) do in these assays?
Pf Dd2 growth: -3.9%

How did COCc1nc(-c2ccc(OC3CN(C(=O)c4ccc(OC)nc4)C3)cc2)no1 do in these assays?
Pf Dd2 growth: -26.0%

What do the screens show for `COc1ccc2c(CNCc3ccc(Cl)cc3)c(C(=O)O)n(Cc3ccccc3C)c2c1`?
Pf Dd2 growth: 11.2µM*

What do the screens show for `Cc1ccc(CN2C(=O)[C@@H]3C[C@@H](O)CN3C3(CN(Cc4ccc(Cl)cc4)C3)C2=O)o1`?
Pf Dd2 growth: -12.9%[44.1 µM]

How did Cc1cc(C(F)(F)F)nn1CC(=O)NCC1Cn2cccc2C(=O)N1CC(C)C (stereo not drawn) do in these assays?
Pf Dd2 growth: 9.6%

What do the screens show for `COc1cc(CNC(C)Cn2nc(C)cc2C)ccc1OCCN1CCCC1` (stereo not drawn)?
Pf Dd2 growth: 3.55µM*

How did CC(C)(Oc1nn(Cc2cccc(Cl)c2)c2ccccc12)C(=O)NCc1ccncc1 do in these assays?
Pf Dd2 growth: -5.7%[44.1 µM]
